Bioassay records from PubChem BioAssay.
Compounds with a hit are over-represented: about 12% of the library has one in this group of screens.
Sm TGR inh: inhibitors of Schistosoma mansoni thioredoxin glutathione reductase | Q962Y6 | purified TGR, DTNB reduction, TNB absorbance 405 nm | Potency, µM (top dose mostly 114 µM), inactives show at the top dose activity change, negative = inhibition, usual class: inhibitors | hit rate 3% among 360,000 | AID 485364; further: on the % scale 0 is the no-effect control and ±100 the full control effect; nearly all actives have a fitted effect of over 60% in size
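Kinetic colorimetric format: TGR-catalysed, NADPH-driven DTNB reduction monitored via TNB absorbance. Enzyme dispensed at 20 nM; compound exposure 15 min at room temperature before reaction start.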
AmpC inh no detg: AmpC beta-lactamase inhibition without detergent. AID 485341. P00811. Potency, µM (highest dose often 57.1 µM), for the others: at the top dose activity change, negative = inhibition, most hits filed as inhibitors. AmpC nitrocefin hydrolysis, absorbance 480 nm, 0.0001% Triton. hit rate 0.52% among 330,000;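 further: plate controls were no compound for no effect and no enzyme for full effect; nearly all actives have a fitted effect of over 20% in size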
Target sequence (P00811 whole entry, looked up): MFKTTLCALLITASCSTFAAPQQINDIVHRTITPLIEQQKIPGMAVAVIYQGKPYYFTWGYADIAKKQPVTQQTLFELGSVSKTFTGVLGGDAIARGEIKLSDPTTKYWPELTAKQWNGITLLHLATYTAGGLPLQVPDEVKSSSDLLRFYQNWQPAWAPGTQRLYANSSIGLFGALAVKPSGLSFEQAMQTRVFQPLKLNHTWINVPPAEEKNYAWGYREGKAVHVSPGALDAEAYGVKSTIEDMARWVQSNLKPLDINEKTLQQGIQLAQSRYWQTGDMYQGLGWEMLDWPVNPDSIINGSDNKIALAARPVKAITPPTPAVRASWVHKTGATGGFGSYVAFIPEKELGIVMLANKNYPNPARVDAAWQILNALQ
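AmpC (5.3 nM in the dispensed reagent) in 20 mM phosphate pH 7.0 with 0.01% (detergent screen) or 0.0001% Triton X-100 was preincubated with compounds for 15 min at room temperature. Nitrocefin was then added from an 800 uM solution, and hydrolysis was followed at 480 nm.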
Pf growth 48h: P. falciparum growth inhibition at 48 hours (one generation); P. falciparum luciferase growth in erythrocytes, 48 h; Potency, µM (titrated, usually from 28.7 µM), inactives show top-dose activity change, negative = inhibition, actives largely listed as inhibitors; hit rate 5.9% among 310,000; AID 504832; further: on the % scale 0 is the no-effect control and ±100 the full control effect
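A one-generation exposure of luciferase-tagged malaria parasites in RPMI 1640/Albumax erythrocyte culture, 37 C and 5% CO2. Inhibition is inferred from decreased luminescence after adding detection reagent.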
SARS PLpro yeast: inhibitors of SARS-CoV papain-like protease in yeast | S. cerevisiae expressing SARS-CoV PLpro, growth rescue | Potency, µM (titrated, usually from 32.9 µM), inactives show at the highest dose activity, positive = growth rescue, hits mostly activators | hit rate 0.19% among 330,000; calls by dose curve; further: 0% is about no effect; nearly all actives have a fitted effect of over 55% in size
Pf growth 96h: inhibits malaria parasite growth, 96 h | Potency, µM (highest dose often 28.7 µM), inactives show at the highest dose activity change, negative = inhibition, hits mostly inhibitors | AID 504834 | P. falciparum luciferase reporter growth, 96 h | hit rate 6.9% among 320,000; further: on the % scale 0 is the no-effect control and ±100 the full control effect
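Plates of compound plus infected erythrocytes (2% hematocrit, 0.05% parasitemia final) incubate 96 hours, 37 C, 5% CO2. Detection reagent added; reduced luminescence from the parasites' luciferase reporter flags inhibition.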
AmpC inh detg: AmpC beta-lactamase inhibition with detergent present; P00811; AmpC hydrolysis of nitrocefin, absorbance 480 nm, 0.01% Triton; Potency, µM (titrated, usually from 114 µM), for the others: at the top dose activity change, negative = inhibition, hits mostly inhibitors; hit rate 0.041% among 370,000;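 further: 0% = no-compound wells and -100% = no-enzyme wells; nearly all actives have a fitted effect of over 25% in size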
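AmpC (5.3 nM in the dispensed reagent) in 20 mM phosphate pH 7.0 with 0.01% (detergent screen) or 0.0001% Triton X-100 was preincubated with compounds for 15 min at room temperature. Nitrocefin was then added from an 800 uM solution, and hydrolysis was followed at 480 nm.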
Active calls of the source: *. Unless noted, the call rests on the fitted dose curve; in most records, active means well fitted curve in the direction sought with a large enough effect; inconclusive means small, poorly fitted or top-dose-only effect, or another doubt; inactive means no such curve, though single readings can be large; an effect the other way counts as inactive or inconclusive. Potency means the concentration at half of the fitted maximal effect.

O=C(/C=N\O)NCCCNCc1ccccc1 was read as Sm TGR inh -1%, AmpC inh no detg -8%, Pf growth 48h -5%, SARS PLpro yeast 2%, Pf growth 96h 5.9µM* and AmpC inh detg -14%.
Screening CC(=O)c1sc2nc(C)c3c(c2c1N)CCCC3 returned Sm TGR inh 2%, AmpC inh no detg 26%, Pf growth 48h 15%, SARS PLpro yeast 1%, Pf growth 96h 2% and AmpC inh detg 0%.
`N=c1c(S(=O)(=O)c2ccc(Cl)cc2)cc2c(=O)n3ccccc3nc2n1C1CCCCC1` gave Sm TGR inh 3%, AmpC inh no detg -15%, Pf growth 48h 52%, SARS PLpro yeast -5%, Pf growth 96h inconclusive and AmpC inh detg 6%.
CCCOc1c(Br)cc(C2C3=C(CCCC3=O)N(C)C3=C2C(=O)CCC3)cc1OC was read as Sm TGR inh 4%, AmpC inh no detg 287%, Pf growth 48h 9.3µM*, SARS PLpro yeast -15%, Pf growth 96h -18% and AmpC inh detg 3%.
Screening Cc1nc2ccccc2c(=O)n1NC(=O)c1ccccc1Cl returned Sm TGR inh -24%, AmpC inh no detg -21%, Pf growth 48h 7%, SARS PLpro yeast -4%, Pf growth 96h -26% and AmpC inh detg 0%.
For CCCCOc1cc(C(=O)NCCN(CC)CC)c2ccccc2n1 the results were Sm TGR inh 12%, AmpC inh no detg 43%, Pf growth 48h 13µM*, SARS PLpro yeast -2%, Pf growth 96h 10µM* and AmpC inh detg -3%.
CCOc1ccc(C(=O)Nc2cccc(NC(=O)c3cccs3)c2)cc1[N+](=O)[O-] was read as Sm TGR inh -3%, AmpC inh no detg -32%, Pf growth 48h -16%, SARS PLpro yeast 1%, Pf growth 96h 12µM* and AmpC inh detg -12%.
For CC(C)(C)OC1NS(=O)(=O)OCC1NCOC(Cl)(Cl)Cl (stereo not given) the results were Sm TGR inh 0.45µM*, AmpC inh no detg -25%, Pf growth 48h 31%, SARS PLpro yeast -10%, Pf growth 96h -22% and AmpC inh detg -17%.
Screening CNS(=O)(=O)c1ccc(C)c(S(=O)(=O)NC)c1 returned Sm TGR inh -10%, AmpC inh no detg -20%, Pf growth 48h 14%, SARS PLpro yeast -1%, Pf growth 96h 13% and AmpC inh detg inconclusive.
Cc1ccc2c(c1)cc1c(=O)n(Cc3cccc(Cl)c3)nc(C)n12 was read as Sm TGR inh -12% and AmpC inh detg 16%.
For CCN1C(=O)c2ccccc2S(=O)c2ccc(C(=O)N3CCN(c4ccc(F)cc4)CC3)cc21 (stereo not given) the results were Sm TGR inh -18% and AmpC inh detg -13%.
CC(C)(C)OC(=O)[C@H]1[C@H](c2ccc([N+](=O)[O-])cc2)C2(C(=O)c3ccccc3C2=O)C2c3ccccc3C=NN21 (stereo not given in full) was read as Sm TGR inh -16%, AmpC inh no detg -37%, Pf growth 48h 13µM*, SARS PLpro yeast -14%, Pf growth 96h 1.9µM* and AmpC inh detg -6%.
For CCc1cccc(CC)c1NC(=O)C1CN(S(=O)(=O)c2ccccc2)CCN1S(=O)(=O)c1ccccc1 (stereo not given) the results were Sm TGR inh -16%, AmpC inh no detg -46%, Pf growth 48h inconclusive, SARS PLpro yeast -15%, Pf growth 96h inconclusive and AmpC inh detg -13%.
`O=C(O)C1CSC2(c3ccc(Br)cc3)CCC(=O)N12` (stereo not given) gave Sm TGR inh -4%, AmpC inh no detg -10%, Pf growth 48h 0%, SARS PLpro yeast 4%, Pf growth 96h 6% and AmpC inh detg 3%.
`CCn1ncc(CNC(=O)C2(C)CC2(Cl)Cl)c1C` (stereo not given) gave Sm TGR inh -3%, AmpC inh no detg 0%, Pf growth 48h 7%, SARS PLpro yeast 18%, Pf growth 96h -28% and AmpC inh detg 4%.
